Data from paper PMC5540273 (PLoS ONE, 2017).

Tested on: GSK3B
Conditions: concentration: 1 μM, replicates: in singlicate; n = 1
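Also: KINOMEscan kinase panel screen.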

| SMILES | %Inh [%] |
| --- | --- |
| CCCc1ccc(S(=O)(=O)NC2CCN(c3ccnc(Nc4ccc(F)cc4)n3)C2)cc1 (stereo not shown) [GSK1379715] | 21 |
| COC(=O)c1c(-c2ccccc2)c2cc(OC)ccc2c(=O)n1Cc1ccccc1 | 18 |
| COc1cccc(-c2cc(-c3c[nH]nc3-c3ccccn3)ccn2)c1 [GW680338] | 8 |
| COc1cc2ncnc(Nc3ccc4nc(-c5ccccc5)[nH]c4c3)c2cc1OC.Cl [GW282450] | 22 |
| COC(=O)c1c(-c2ccccc2)c2cc(C(=O)O)ccc2c(=O)n1Cc1ccccc1 | 0 |
| Cc1cccc(-c2nc(Nc3ccncc3)c3ccccc3n2)n1 [GW855857] | 0 |
| Cc1cccc(-c2nc(-c3ccc(S(C)(=O)=O)cc3)sc2-c2ccnc(NCCc3ccccc3)c2)c1 | 0 |
| CN(C)CCN(C)C(=O)c1cc(-c2ccncc2)c(-c2ccc(Cl)c(O)c2)o1.Cl.Cl [SB-710397] | 14 |
| Cc1nnc(-c2ccc3occ(-c4ccc(S(C)=O)cc4)c3c2)[nH]1 (stereo not shown) | 75 |
| COc1cc2nccc(Nc3ccc(NC(=O)c4ccc(C)cc4)c(O)c3)c2cc1OC.Cl [GW440132] | 0 |
| Cc1cccc(-c2cc(Nc3ccncc3)c3ccccc3n2)n1 [GSK223675] | 12 |
| Cn1ccc2ncnc(Oc3ccc(Nc4nc5ccccc5[nH]4)cc3)c21 | 0 |
| Cc1cc(NCC(c2ccccc2)c2ccccc2)nc(NCc2ccc(C(F)(F)F)cc2)n1 [GW497681] | 0 |
| Cc1cccc(-c2nc(C)cc(Nc3ccncc3)n2)n1 [GSK257997] | 17 |
| Cl.c1ccc(-c2n[nH]cc2-c2ccnc(-c3ccc(CN4CCOCC4)cc3)c2)nc1 [GW776245] | 0 |
| Cc1ccc(NC(=O)Nc2cc(C(C)(C)C)nn2-c2ccccc2)cc1 [GSK1014915] | 13 |
| CC1=C(C(=O)Nc2cc3cn[nH]c3cc2F)C(c2ccc(C(F)(F)F)cc2)CC(=O)N1 (stereo not shown) [GSK429286] | 24 |
| Nc1nc(-c2nccs2)c(-c2ccnc3ccccc23)s1 [GW693542] | 14 |
| O=C(O)COc1ncnc2cc(-c3ccc4[nH]ncc4c3)sc12 | 27 |
| Cc1cccc(-c2nc(Nc3cccc(C(N)=O)c3)c3ccccc3n2)n1 [GW876019] | 12 |
| CC(C)(C)c1ccc(C(=O)Nc2cn3cc(-c4cccnc4)ccc3n2)cc1 | 5 |
| COc1ccccc1CNC(=O)c1cc(C(=O)c2ccccc2C)c[nH]1 [GSK364507] | 0 |
